# In PubChem BioAssay (NCATS):
# Records with an inconclusive call do not appear. Active and inactive are the calls of the source. The call rests on the fitted dose curve; in most records, active means well fitted curve in either direction with a large enough effect (not every such curve was filed as active); inconclusive means small, poorly fitted or top-dose-only effect, or another doubt; inactive means flat fitted curve, though single readings scatter.
# Assay: AP1 Signaling Pathway (AID 357);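 further: ME-180 reporter cells stimulated with EGF at its EC50 level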
# Conditions: ME-180 (cervical carcinoma) AP-1-bla reporter, EGF-induced, beta-lactamase ratio, 5 h; series mostly up to 17.2 µM; activity change, negative = inhibition: at the top concentration
# Text: NCGC Assay Overview: Activator protein-1 (AP-1), a transcription factor, plays an important role in tumor genesis by regulating genes involved in cell proliferation, differentiation, apoptosis, and angiogenesis. AP-1 activity is induced by a complex network of signaling pathways that involves extracellular signals, such as growth factors. The AP-1 protein complex formed from c-Fos and c-Jun binding to the AP-1 response element results in transcriptional activation of genes containing such elements within their promoter. Low molecular weight molecules have been discovered and developed to modulate various components of these signaling pathways, for example, MAP kinase inhibitors. However, many points of pathway modulation remain untested due to the lack of chemical probes making this signaling locus of general interest. Using a beta-lactamase reporter-gene under control of the AP-1 response element, a cell-based assay [CellSensor(TM) AP-1-bla ME-180 developed by Invitrogen Corp.] was used to measure EGF-induced signaling. Library compounds were measured for their ability to modulate positively or negatively the action of EC50 EGF on reporter gene activity. Compounds were screened in a titration series in 1536-well format. Positive and negative modulators were identified based on the AC50 values derived from the screening data.
# NCGC Assay Protocol Summary: 2500 cells/5uL in Opti-MEM medium containing 0.5% dialyzed FBS, 0.1 mM NEAA, 1 mM sodium pyruvate and 10 mM HEPES was dispensed into 1536-well plates and cells were cultured at 37 degrees Celsius overnight. […] After centrifugation at 1000 rpm for 2 seconds the plates were incubated at 37 degrees Celsius for 5 hours. 1 uL of CCF4-dye mixture was added to each well. After incubated at room temperature for 2.5 hours the plates were measured on an EnVision plate reader at Excitation 405nm, Emission1=460nm and Emission 2=530nm. The %Activity was determined from the ratio of 460nm/530nm.
# On the % scale 0 is the no-effect control and ±100 the full control effect.
Structure (SMILES),outcome,"activity change, negative = inhibition"
NCc1ccc(S(N)(=O)=O)cc1,inactive,
Cc1ncc(CO)c(CN)c1O,,-7.88% [at 7.69 µM] (inactive)
O=C(O)COC(=O)Cc1ccccc1Nc1c(Cl)cccc1Cl,,-8.26% (inactive)
NC(=O)CC[C@@H](N)C(=O)O,,-11.6% [at 38 µM] (inactive)
Cc1c(NC(=O)c2cccnc2)c(=O)n(-c2ccccc2)n1C,,6.04% (inactive)
CN/C(=C\[N+](=O)[O-])NCCSCc1csc(CN(C)C)n1,,-2.52% (inactive)
CC(=O)[C@@]1(O)CC[C@H]2[C@@H]3C[C@H](C)C4=CC(=O)C=C[C@]4(C)[C@@]3(F)[C@@H](O)C[C@@]21C,,-1.91% (inactive)
CC(=O)NS(=O)(=O)c1ccc(N)cc1,inactive,
CC1CCc2cc(F)cc3c(=O)c(C(=O)O)cn1c23 (stereo not given),,-2.84% (inactive)
CCCCOC(=O)c1ccc(N)cc1,,-11.9% (inactive)
NS(=O)(=O)c1ccc(C(=O)O)cc1,inactive,
NS(=O)(=O)c1cc2c(cc1C(F)(F)F)NCNS2(=O)=O,inactive,
OC(CCN1CCCC1)(c1ccccc1)C1CCCCC1 (stereo not given),,12.1% (inactive)
CCOC(=O)[C@H](CCc1ccccc1)N[C@@H](C)C(=O)N1CCC[C@H]1C(=O)O,inactive,
NC(N)=NCCN1CCCCCCC1,,-1.27% (inactive)
O=S1(=O)OC(c2ccc(O)cc2)(c2ccc(O)cc2)c2ccccc21,,-3.53% [at 7.69 µM] (inactive)
CC[N+](CC)(CC(=O)Nc1c(C)cccc1C)Cc1ccccc1,,3.94% (inactive)
C[C@@H]1CCC[C@H](C)N1,,7.18% (inactive)
NC(N)=NS(=O)(=O)c1ccc(N)cc1,inactive,
CC(=O)N[C@@H](CC(C)C)C(=O)O,,1.07% (inactive)

Structure (SMILES),outcome,"activity change, negative = inhibition"
CCN(CC)CCOC(=O)C(c1ccccc1)c1ccccc1,inactive,
COc1ccc2cc(CCC(C)=O)ccc2c1,,-19.8% (inactive)
Cc1cccc(Nc2ccccc2C(=O)O)c1C,,5.13% (inactive)
CCS(=O)(=O)CCn1c([N+](=O)[O-])cnc1C,inactive,
Cn1c([N+](=O)[O-])cnc1COC(N)=O,inactive,
Cc1c(NC(C)C)c(=O)n(-c2ccccc2)n1C,,4.19% (inactive)
CC(C)=CCC/C(C)=C/CO,,6.89% [at 7.69 µM] (inactive)
CN1CCCN=C1COC(=O)C(O)(c1ccccc1)C1CCCCC1 (stereo not given),,-10.7% (inactive)
Nc1ccc(S(=O)(=O)c2ccc(N)cc2)cc1,inactive,
CN1C(C)(C)CCCC1(C)C,inactive,
O=C(Cn1ccnc1[N+](=O)[O-])NCCO,,-4.3% (inactive)
Cc1cc(C)nc(NS(=O)(=O)c2ccc(N)cc2)n1,inactive,
COc1ccc(NS(=O)(=O)c2ccc(N)cc2)nn1,inactive,
CCN(CC)CCc1nc(-c2ccccc2)no1,,-12.7% (inactive)
CC1(C)S[C@@H]2[C@H](NC(=O)C(C(=O)O)c3ccccc3)C(=O)N2[C@H]1C(=O)O (stereo not given in full),,6.45% (inactive)
CCCNC(C)(C)COC(=O)c1ccccc1,,-0.479% (inactive)
O=C(O)c1ccccc1OP(=O)(O)O,,0.618% (inactive)
O=C(O)CCCc1ccccc1,,1.37% (inactive)
Cc1cc(NC(=O)C2=C(O)c3ccccc3S(=O)(=O)N2C)no1,inactive,
CCc1cccc(CC)c1NC(=O)CN(CC(=O)O)CC(=O)O,,4% (inactive)
